# RXFP1 agonist – agonists of human relaxin receptor RXFP1 | AID 2676 | 370,000 tested, 0.3% active | Potency, µM (doses to about 57.5 µM), for the others: top-dose activation, actives largely listed as activators | HEK293T-RXFP1 cAMP TR-FRET, 30 min; response scale: percent of porcine relaxin response, buffer zero | Q9HBX9; active means well fitted activation curve with a large enough effect; inconclusive means small, poorly fitted or top-dose-only effect; further: potency means the concentration at half of the fitted maximal effect; on the % scale 0 is the no-effect control and ±100 the full control effect; nearly all actives have a fitted effect of over 60% in size
#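 HEK293 cells stably expressing RXFP1, treated 30 min at 37C with compounds plus PDE4 inhibitor Ro 20174; cAMP measured by HTRF TR-FRET. Normalized to buffer and 29 nM porcine relaxin; EC50 by Hill fit.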
# gsp antagonist – antagonists of gsp mutant (McCune-Albright syndrome); gsp-mutant cells, cAMP HTRF, 30 min; Potency, µM (series often up to 76.9 µM), for inactives: top-dose activity change, negative = inhibition, hits mostly inhibitors; 340,000 tested, 0.4% active; calls by dose curve; cell line not stated here;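 further: intracellular cAMP measured with PDE inhibitor Ro 20-1724 present during compound exposure; potency means the concentration at half of the fitted maximal effect; on the % scale 0 is the no-effect control and ±100 the full control effect; nearly all actives have a fitted effect of over 65% in size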
#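 Cells, 2000/well, grown 16–24 h in DMEM 10% FBS with 0.5 mg/ml G418, then compounds plus […] (300 uM addition stock), 30 min at 37C. cAMP read by HTRF (cAMP-d2 and anti-cAMP antibody-K in lysis buffer) after 30 min RT.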
# RXFP1 antagonist – antagonists of human relaxin receptor RXFP1; 350,000 tested, 0.59% active; activity change, negative = inhibition, % at 57.5 µM; HEK293-RXFP1, relaxin-stimulated cAMP HTRF, 30 min; stronger effect = lower value; AID 1259400;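 active means activity change of -60% or lower, but not beyond a set lower limit; inconclusive means change between -60% and -40%, or beyond the set limit; inactive means change above -40%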; further: on the % scale 0 is the no-effect control and ±100 the full control effect
# pAkt inh – inhibitors of Akt phosphorylation; 360,000 tested, 0.32% active; Neuro2A IGF-stimulated pAkt S473 HTRF, 20 min; stronger effect = lower value; activity change, % for hits at 50 µM; in the data active means activity change below about -80%; inconclusive means mostly about -51% to -80%; further: on the % scale 0 is the no-effect control and ±100 the full control effect
#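 Single-point screen (50 µM final compound) in Neuro2A cells stimulated 20 min with 6 nM IGF at 37 deg C. After lysis, Ser473-phosphorylated Akt read by HTRF (ex 330 nm, em 615/665 nm) as the 665/615 ratio.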
# ClpP mod – qHTS Assay for Activators of ClpP; 340,000 tested, 1.9% active; purified B. subtilis ClpP, FRET peptide cleavage, 20 min; ATP-dependent Clp protease proteolytic subunit (Bacillus subtilis (strain 168)), P80244; Potency, µM (top dose mostly 57.5 µM), for the others: top-dose activity change, negative = active; active means well fitted falling curve with a large enough effect; inconclusive means small, poorly fitted or top-dose-only effect; inactive means no such curve, though single readings can be large or run the other way; further: potency means the concentration at half of the fitted maximal effect; the source files actives as falling curves though it sought activators and does not explain the sign; nearly all actives have a fitted effect of over 65% in size
#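 ClpP 10 microg/mL final, pH 8 Tris/KCl buffer with BSA, glycerol, Tween-20; compound pinned in; FRET-FV substrate; RT 20 min; Ex320/Em430; ΔFRET vs ADEP 5.8 microM, DMSO, no enzyme.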
# gsp ag – gsp mutant agonism; gsp mutant cells, cAMP HTRF, 30 min; Potency, µM (top dose mostly 76.9 µM), inactives show at the highest dose activation (cAMP increase), hits mostly activators; 340,000 tested, 0.13% active; AID 624287; active means well fitted activation curve with a large enough effect; inconclusive means small, poorly fitted or top-dose-only effect, or another doubt; inactive means no such curve, though single readings can be large or run the other way; cell line not stated here;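 further: phosphodiesterase inhibitor Ro 20-1724 added with compounds to block cAMP breakdown; potency means the concentration at half of the fitted maximal effect; nearly all actives have a fitted effect of over 60% in size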
#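 Cells stably selected in G418 were plated at 2000/well, grown 16-24 hr, then given compounds in DMSO with the PDE inhibitor […] (300 uM solution added) for 30 min at 37C; cAMP was read by HTRF.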
# * marks the source's active call; other numbers are inactive results; i = inactive; ? = inconclusive; . = not tested or not shown; ! = a repeat was not active; [ ] = dose if it differs, or a comment. Sampled rows, rich in hits. Any-hit rate of the full collection: about 2.7%.
SMILES,RXFP1 agonist,gsp antagonist,RXFP1 antagonist,pAkt inh,ClpP mod,gsp ag
O=[N+]([O-])c1cccc(S(=O)(=O)Nc2nc3ccccc3nc2Nc2cccc(S(=O)(=O)N3CCCCC3)c2)c1,-0.1%,17.8µM*,-8.0,i,-1.1%,-15.6%
C[C@H]1NCc2cc(-c3ccc4c(=O)c(C(=O)O)cn(C5CC5)c4c3OC(F)F)ccc21,.,.,8.7,.,.,.
CCCCOc1cccc(C2/C(=C(/O)c3ccc4c(c3)CC(C)O4)C(=O)C(=O)N2CCN2CCOCC2)c1 (configuration not stated),28.2µM*,-4.4%,-7.5,i,0.0%,?
CC(c1ccccc1)C1CC(=O)N(c2ccc(C(=O)O)cc2)C1=O (configuration not stated),0.0%,-4.8%,-13.2,-81.2%*,-1.3%,-5.9%
CCc1ccc(-c2cc(C(=O)NCc3ccccn3)c3ccccc3n2)cc1,1.4%,-9.1%,-13.4,i,14.1µM*,26.3%
Cc1nc(-c2ccc(F)cc2)c(CC(=O)N(C)CC(=O)Nc2ccc(Cl)c(C(F)(F)F)c2)s1,.,31.6µM*,-10.5,i,-13.5%,19.9%
O=C(NC(=S)Nc1cccnc1Cl)c1ccc(Cl)cc1,-0.3%,-11.3%,-15.1,i,.,27.3%
O=[N+]([O-])c1cccc(S(=O)(=O)Nc2ccc(S(=O)(=O)N3CCCC3)cc2)c1,.,-8.0%,-4.2,i,-0.4%,-25.0%
COc1ccc2[nH]c(=O)c(C(c3nnnn3C3CCCC3)N3CCN(Cc4ccc5c(c4)OCO5)CC3)cc2c1 (configuration not stated),-0.2%,-6.3%,-27.2,i,28.2µM*,-18.0%
CCNC(=O)/C(C#N)=C/c1c(N2CC(C)OC(C)C2)nc2ccccn2c1=O (configuration not stated),5.0%,-10.8%,-12.8,i,-15.6%,?
O=C(CC1C(=O)NCCN1C(=O)c1ccc(Cl)cc1)Nc1ccc(F)cc1 (configuration not stated),1.5%,8.0%,-2.5,i,31.6µM*,-19.3%
COC(=O)c1ccc(COc2ccc(C)c(C)c2)o1,-3.2%,2.2%,1.8,i,-2.1%,6.5%
CC(=O)NCCc1nc2ccccc2n1Cc1cccc(C)c1,0.0%,0.1%,-4.3,i,.,21.0%[15.4 µM]
CC(C)n1cc2c(c1-c1ccccc1Cl)c(=O)n(C)c(=O)n2C,2.8%,.,-20.1,.,-16.1%,.
N#Cc1cccc(NC(=O)C2CCN(S(=O)(=O)c3ccc4c(c3)CCCN4C(=O)C3CCC3)CC2)c1,4.8%,.,-9.7,.,-0.9%,.
Cc1cccc(Nc2nc(N)c([N+](=O)[O-])c(N3CCC(C)CC3)n2)c1,1.3%,-8.0%,-68.7*,i,-1.7%,28.4%[15.4 µM]
COC(=O)c1c(NC(=O)CN2CCC3(O)CCCCC3C2c2cc(OC)ccc2OC)sc(C)c1C (configuration not stated),3.3%,-22.5%,-1.7,i,28.2µM*,-3.2%
COc1ccccc1/C=C/C=N/n1c(-c2ccc(Cl)cc2)n[nH]c1=S,-0.5%,-7.1%,-62.8*,i,3.1%,-7.2%[15.4 µM]
O=C(NCc1ccccn1)c1cc(-c2ccc(Br)cc2)nc2ccccc12,8.8%,?,1.6,i,?,3.2%
COc1ccc(/C=N/Nc2nc(-c3cccc(S(=O)(=O)N4CCCC4)c3)cs2)cc1OC,0.9%,11.8%,-4.1,i,-7.3%,-50.3%
C[C@@]12C(=O)N(c3cccc(F)c3)C(=O)N1[C@@H]1c3ccccc3OC[C@@H]1[C@H]2c1ccccc1,.,-11.3%,.,i,2.4%,-1.2%
O=C(Nc1ccc2oc(-c3cc(Br)ccc3Cl)nc2c1)c1cc2ccccc2o1,20µM*,.,5.5,.,4.0%,.
CN1CCN(C(=O)C23CC4CC(C)(CC(C)(C4)C2)C3)CC1,0.8%,5.4%,3.1,i,0.7%,-17.8%
COc1cc(OC)c(/C=C/c2cc3ccccc3c[n+]2C)c(OC)c1,.,.,.,.,-2.0%,.
CCn1nc(NC(=O)c2ccccn2)c2cc3cc(C)ccc3nc21,-0.3%,35.5µM*,-10.8,i,-25.6%,?
O=C(O)CCc1nc(-c2ccccc2)c(-c2ccccc2)o1,3.8%,.,-14.9,.,.,.
CCN(CC)CC(O)c1ccc2ccc3ccc(O)cc3c2c1 (configuration not stated),.,4.4%,?,i,1.5%,-4.0%[15.4 µM]

# Compound activity deposited in PubChem by National Center for Advancing Translational Sciences (NCATS).
